Test results: PubChem BioAssay (NCI)
About 83,000 compounds went through this panel and 20% of them were active in at least one assay; those are over-represented in the sample as a whole.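 A percent growth of 40 corresponds to 60% growth inhibition; 0 means no net growth; -100 means all cells died. Active threshold: below 10.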 Unmarked numbers belong to inactive results. The source made the active and inactive calls.

Tests used:
Assay in all cases: NCI-60 one-dose screen, 48 h (100 = growth as untreated, 0 = no growth, -100 = all killed)
Conditions in all cases: 10 µM unless noted
NCI-H23 lung = system: NCI-H23 lung
NCI-H226 lung = system: NCI-H226 lung
NCI-H322M lung = system: NCI-H322M lung
HOP-62 NSCLC = system: HOP-62 NSCLC
NCI-H460 lung = system: NCI-H460 lung
HOP-92 NSCLC = system: HOP-92 NSCLC
NCI-H522 lung = system: NCI-H522 lung
A549/ATCC NSCLC = system: A549/ATCC NSCLC
786-0 renal = system: 786-0 renal
COLO 205 colon = system: COLO 205 colon
DU-145 prostate = system: DU-145 prostate
MALME-3M melanoma = system: MALME-3M melanoma
MDA-MB-231 breast = system: MDA-MB-231 breast
RXF 393 renal = system: RXF 393 renal
SF-268 CNS = system: SF-268 CNS
SF-295 CNS = system: SF-295 CNS
SF-539 CNS = system: SF-539 CNS
UACC-257 melanoma = system: UACC-257 melanoma
M14 melanoma = system: M14 melanoma

SMILES | growth (NCI-H23 lung) | growth (NCI-H226 lung) | growth (NCI-H322M lung) | growth (HOP-62 NSCLC) | growth (NCI-H460 lung) | growth (HOP-92 NSCLC) | growth (NCI-H522 lung) | growth (A549/ATCC NSCLC) | growth (786-0 renal) | growth (COLO 205 colon) | growth (DU-145 prostate) | growth (MALME-3M melanoma) | growth (MDA-MB-231 breast) | growth (RXF 393 renal) | growth (SF-268 CNS) | growth (SF-295 CNS) | growth (SF-539 CNS) | growth (UACC-257 melanoma) | growth (M14 melanoma)
Cc1nc2sccn2c1-c1cn2ccsc2n1 | 60.2% | 84.3% | 82.7% | 90.7% | 65.9% | 69.6% | 89.2% | 98.9% | 95.8% | 87.2% | 76.3% | 77.7% | 81.3% | 77.5% | 102% | 89.9% | 90.5% | 91% | 93.7%
Clc1ccc(-c2ccc(CNCC3CCNCC3)o2)c(-c2ccccc2)c1 | -39.8% (active) | -12.1% (active) | -25.7% (active) | -78.3% (active) | -86.7% (active) | -39.3% (active) | -70.7% (active) | -79.5% (active) | -90.2% (active) | -76.3% (active) | -94.2% (active) | -85.4% (active) | -86.5% (active) | -88.2% (active) | -82% (active) | -86.1% (active) | -90.3% (active) | -75.3% (active) | -83.3% (active)
COc1cc(C(=O)Nc2cc3c(cc2Oc2cc(C)cc(C)c2)C(=O)N(C)[C@@H](CC(=O)N(C)O)C(=O)N3)c(Br)c(OC)c1OC | -20.4% (active) | -17.2% (active) | -32.5% (active) | -15.7% (active) | -14.7% (active) | -16.4% (active) | -43.1% (active) | -4.48% (active) | -38.5% (active) | -17.9% (active) | -31.7% (active) | -55.3% (active) | -34.3% (active) | -56.7% (active) | -27.1% (active) | -34.6% (active) | -46.7% (active) | -12.4% (active) | -88.2% (active)
CC(C)(C)[Si](C)(C)OC1[C@@H](O[Si](C)(C)C(C)(C)C)[C@@H](CNC(=O)NC(=O)CCl)O[C@H]1n1cnc2c(NC(=O)Nc3ccccc3)ncnc21 (stereo not given in full) | -93.3% (active) | -93.8% (active) | 120% | -95.5% (active) | 11.9% | -74% (active) | -61.9% (active) | 1.49% (active) | -93.8% (active) | -18.3% (active) | -2.39% (active) | -70.2% (active) | -72.7% (active) | -93.1% (active) | -77.4% (active) | -71.2% (active) | -86.2% (active) | 14.1% | -56% (active)
COc1cc(/C=C\c2cc(OC)c(OC)c(OC)c2)cc(N)c1OC | 83.6% | 97.8% | 81.3% | 79.8% | 104% | 78.4% | 58.6% | 93.1% | 82.3% | 104% | 110% | 77.9% | 88.6% | 105% | 93.3% | 73.7% | 84.3% | 87.5% | 66.1%
COc1cc(/C=C/C(=O)c2nc3cc(F)ccc3nc2C)cc(OC)c1OC | 64.6% | 103% | 102% | 106% | 53.5% | 48.9% | 70.3% | 65% | 75.7% | 82% | 22.9% | 65.3% | 85% | 54.5% | 89.2% | 347% | 97.5% | 74.1% | 73.1%
O=C(/C(=C/c1ccc([N+](=O)[O-])cc1)SCc1ccc(F)cc1)c1ccc(F)cc1 | 74.8% | 86.9% | 85.9% | 93.6% | 90.7% | 90.2% | 52.2% | 91.4% | 78.7% | 94.7% | 94.6% | 88.8% | 76.1% | 97% | 80.8% | 93.2% | 105% | 108% | 82.8%
C[C@H]1[C@H](C)CC[C@]2(C(=O)Nc3ccc4ncccc4c3)CC[C@]3(C)C(=CC[C@@H]4[C@@]5(C)CCCNC(C)(C)[C@@H]5CC[C@]43C)[C@H]12 | 51% | 110% | 63.1% | 95.2% | -79.8% (active) | 60.2% | 9.94% (active) | -92.1% (active) | -96.2% (active) | -82.7% (active) | -74.1% (active) | -78.5% (active) | -71.9% (active) | -84.8% (active) | -40.4% (active) | -50.8% (active) | -72.9% (active) | -86.9% (active) | -92% (active)
O=C1c2ccccc2CCC12OC2c1cn(-c2ccccc2)nc1-c1ccc(Cl)cc1 (stereo not given) | 103% | 75.1% | 99.6% | 108% | 58.9% | 40.5% | 87.1% | 92.7% | 115% | 93.9% | 111% | 105% | 91.9% | 93.1% | 93.1% | 71.9% | 93.4% | 96.1% | 97.7%
Cc1ncc(C(=O)Nc2ccc(CN3CCN(C)CC3)c(C(F)(F)F)c2)cc1C#Cc1cnc(N)cc1C#N | 30.6% | -71% (active) | 28% | 42.3% | -77.6% (active) | 17.3% | -46.2% (active) | -89.5% (active) | -65.5% (active) | 21.5% | -96.1% (active) | -94.3% (active) | -81.4% (active) | -93.3% (active) | 22.9% | 70% | -98.4% (active) | -89.3% (active) | -75.1% (active)
COC(=O)C(CC=O)C(=O)C(=O)Nc1cccc(C(F)(F)F)c1 (stereo not given) | 101% | 98.7% | 97.3% | 82.2% | 98.6% | 95.1% | 87.2% | 78.1% | 107% | 110% | 110% | 113% | 90.2% | 103% | 95% | 110% | 99.9% | 66.5% | 106%
COc1cc2c3c(c4c5ccccc5[nH]c4c2c(OC)c1OC)C(=O)N(CCN1CCOCC1)C3=O | 63% | 69.8% | 68.2% | 59.9% | 18.6% | 75.4% | 35.4% | 45.1% | 56.2% | 56.4% | 66% | 78.5% | 72.4% | 48.8% | 47.7% | 36.5% | 63.7% | 70.4% | 76%
C=C1C(=O)O[C@H]2[C@H]1CC/C(CNC(=O)c1cccc3ccccc13)=C\CC[C@@]1(C)O[C@@H]21 | 70.1% | 78% | 90.5% | 93.1% | 78.6% | -11% (active) | -46.7% (active) | 76.9% | 32.2% | 28.5% | 33.8% | 36.2% | 34.1% | 27.5% | 63.1% | 85.9% | 59.7% | 66.2% | 38.2%
C#Cc1cccc(NC(=O)Nc2cccc(NC(=O)CCl)c2)c1 | -82.8% [8.25 µM] (active) | -12.1% [8.25 µM] (active) | 88.9% [8.25 µM] | 36.1% [8.25 µM] | -32.2% [8.25 µM] (active) | -53.1% [8.25 µM] (active) | -37.5% [8.25 µM] (active) | 56.8% [8.25 µM] | -65.1% [8.25 µM] (active) | -51.3% [8.25 µM] (active) | 44.4% [8.25 µM] | -50.2% [8.25 µM] (active) | -61% [8.25 µM] (active) | -48.7% [8.25 µM] (active) | -2.2% [8.25 µM] (active) | 45% [8.25 µM] | -95.2% [8.25 µM] (active) | 48.7% [8.25 µM] | 6.26% [8.25 µM] (active)
COc1ccc(C(=O)CC#N)cc1 | 107% | 98% | 120% | 122% | 108% | 119% | 113% | 104% | 107% | 117% | 107% | 123% | 96.8% | 106% | 107% | 131% | 121% | 102% | 110%
